We go through 94 compounds from PubChem BioAssay AID1671202 (University of Kansas High Throughput Screening Laboratory, 2021).

Among all 190,000 compounds or so, about 6,900 (3.6%) were called active. Cut-off read from the data, not from the text of the source: active = inhibition above about 50%; inactive = the rest. The full list was thinned out, with actives kept by preference.

The assay deals with Huntingtin (Homo sapiens) (UniProt P42858). In words: mutant huntingtin-calmodulin interaction inhibitors – biochemical, AlphaScreen, primary screen (AID 1671202).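 Note: 0% = both proteins with DMSO and 100% = one protein alone.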 As to conditions: AlphaScreen His-mHTT/GST-CaM binding, luminescence; at 15 µM, active compounds read high.
Sequence of Huntingtin (Homo sapiens) (P42858 whole entry, looked up, stated change not applied): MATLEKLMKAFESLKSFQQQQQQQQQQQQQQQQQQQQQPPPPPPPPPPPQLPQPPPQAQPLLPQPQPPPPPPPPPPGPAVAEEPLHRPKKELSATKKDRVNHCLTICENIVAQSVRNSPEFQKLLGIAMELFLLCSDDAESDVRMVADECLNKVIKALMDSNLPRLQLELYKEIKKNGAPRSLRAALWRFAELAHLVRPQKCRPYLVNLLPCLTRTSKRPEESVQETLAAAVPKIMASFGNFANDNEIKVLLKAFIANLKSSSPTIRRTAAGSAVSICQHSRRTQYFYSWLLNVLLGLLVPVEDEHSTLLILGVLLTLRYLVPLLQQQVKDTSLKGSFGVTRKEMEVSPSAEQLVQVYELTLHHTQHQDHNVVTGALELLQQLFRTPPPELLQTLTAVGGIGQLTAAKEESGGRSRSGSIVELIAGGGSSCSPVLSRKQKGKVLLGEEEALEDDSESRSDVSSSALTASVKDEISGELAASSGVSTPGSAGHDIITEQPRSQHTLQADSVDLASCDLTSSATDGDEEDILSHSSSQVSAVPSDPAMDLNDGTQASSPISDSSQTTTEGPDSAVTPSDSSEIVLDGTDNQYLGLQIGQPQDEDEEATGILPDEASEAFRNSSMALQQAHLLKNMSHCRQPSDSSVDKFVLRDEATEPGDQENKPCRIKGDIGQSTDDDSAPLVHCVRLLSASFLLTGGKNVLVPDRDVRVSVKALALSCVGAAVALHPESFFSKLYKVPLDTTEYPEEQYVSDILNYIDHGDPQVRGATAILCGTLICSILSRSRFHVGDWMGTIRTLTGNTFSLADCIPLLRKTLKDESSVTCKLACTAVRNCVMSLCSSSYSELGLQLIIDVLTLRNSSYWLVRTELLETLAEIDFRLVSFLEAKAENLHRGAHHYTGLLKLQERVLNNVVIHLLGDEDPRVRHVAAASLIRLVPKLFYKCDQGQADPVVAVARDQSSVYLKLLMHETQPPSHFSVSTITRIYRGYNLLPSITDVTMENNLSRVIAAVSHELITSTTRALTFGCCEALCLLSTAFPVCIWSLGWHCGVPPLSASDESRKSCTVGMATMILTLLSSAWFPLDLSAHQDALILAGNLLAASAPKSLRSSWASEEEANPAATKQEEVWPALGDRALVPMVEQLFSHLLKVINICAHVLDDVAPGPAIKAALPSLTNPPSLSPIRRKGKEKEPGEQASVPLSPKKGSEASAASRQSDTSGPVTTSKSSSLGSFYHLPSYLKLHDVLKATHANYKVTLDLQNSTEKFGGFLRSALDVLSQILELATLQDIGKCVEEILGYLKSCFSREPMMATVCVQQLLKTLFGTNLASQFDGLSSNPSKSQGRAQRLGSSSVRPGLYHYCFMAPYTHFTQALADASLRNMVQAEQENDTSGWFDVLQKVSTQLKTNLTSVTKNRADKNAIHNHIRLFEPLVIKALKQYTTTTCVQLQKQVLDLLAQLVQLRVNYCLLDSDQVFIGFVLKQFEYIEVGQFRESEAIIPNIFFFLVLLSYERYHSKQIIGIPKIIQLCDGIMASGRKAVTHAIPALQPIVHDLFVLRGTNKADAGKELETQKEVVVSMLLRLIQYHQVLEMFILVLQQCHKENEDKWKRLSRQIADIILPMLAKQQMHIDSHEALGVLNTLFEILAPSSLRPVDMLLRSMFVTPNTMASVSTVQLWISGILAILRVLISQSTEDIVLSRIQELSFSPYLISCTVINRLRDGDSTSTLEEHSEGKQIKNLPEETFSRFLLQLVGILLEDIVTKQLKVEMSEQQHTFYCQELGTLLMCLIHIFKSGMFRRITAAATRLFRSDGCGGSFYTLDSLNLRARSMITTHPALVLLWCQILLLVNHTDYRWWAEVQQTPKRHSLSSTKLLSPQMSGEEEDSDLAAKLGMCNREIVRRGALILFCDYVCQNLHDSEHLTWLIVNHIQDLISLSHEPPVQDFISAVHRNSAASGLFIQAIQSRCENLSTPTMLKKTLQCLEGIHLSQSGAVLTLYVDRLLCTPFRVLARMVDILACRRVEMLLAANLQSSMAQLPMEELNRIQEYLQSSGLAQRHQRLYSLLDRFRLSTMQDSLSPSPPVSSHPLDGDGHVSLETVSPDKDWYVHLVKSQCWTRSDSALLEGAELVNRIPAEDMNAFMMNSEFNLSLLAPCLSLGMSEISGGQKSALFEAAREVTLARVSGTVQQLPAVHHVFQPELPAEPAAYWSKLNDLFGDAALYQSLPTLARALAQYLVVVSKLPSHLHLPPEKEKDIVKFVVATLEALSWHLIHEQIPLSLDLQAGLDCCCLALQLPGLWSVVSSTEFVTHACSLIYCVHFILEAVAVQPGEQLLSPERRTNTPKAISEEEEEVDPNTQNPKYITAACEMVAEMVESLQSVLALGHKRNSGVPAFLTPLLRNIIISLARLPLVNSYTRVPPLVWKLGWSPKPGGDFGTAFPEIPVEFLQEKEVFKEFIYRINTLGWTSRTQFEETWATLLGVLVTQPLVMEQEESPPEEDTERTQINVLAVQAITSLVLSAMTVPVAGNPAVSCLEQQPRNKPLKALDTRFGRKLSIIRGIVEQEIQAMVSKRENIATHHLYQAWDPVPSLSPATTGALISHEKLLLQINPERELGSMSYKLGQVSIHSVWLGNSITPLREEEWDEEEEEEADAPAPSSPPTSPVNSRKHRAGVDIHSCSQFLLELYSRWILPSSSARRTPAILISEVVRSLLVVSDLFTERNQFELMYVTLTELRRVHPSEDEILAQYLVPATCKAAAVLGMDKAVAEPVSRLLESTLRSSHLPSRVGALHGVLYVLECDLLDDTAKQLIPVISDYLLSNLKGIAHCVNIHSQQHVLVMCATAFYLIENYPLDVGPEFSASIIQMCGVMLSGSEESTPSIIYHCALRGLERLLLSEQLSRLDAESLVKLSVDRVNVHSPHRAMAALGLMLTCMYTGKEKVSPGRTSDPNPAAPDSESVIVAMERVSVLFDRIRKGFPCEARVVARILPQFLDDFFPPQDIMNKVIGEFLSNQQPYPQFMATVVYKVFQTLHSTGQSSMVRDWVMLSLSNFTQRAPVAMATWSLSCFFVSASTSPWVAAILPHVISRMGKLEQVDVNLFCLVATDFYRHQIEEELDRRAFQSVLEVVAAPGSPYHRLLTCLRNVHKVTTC
In general, inhibition refers to the relative decrease from the control value, in per cent. Consider `COc1ccc(CC(=O)N2CCc3c(c(C(=O)NCc4cccc(C)c4)nn3C)C2)cc1`, for which the inhibition is 40.5% (inactive).

As to `CCOc1ccc(CNC(=O)C2CCCN(c3ccc(N4CCOCC4)nn3)C2)cc1` (centres undefined), the inhibition was -1.05% (inactive).

On to `O=C(NC1CC2CC1CN2C(=O)c1ccc(C(F)(F)F)cc1)c1cccnc1` (centres undefined), for which the inhibition is 6.1% (inactive). In the case of `O=C(Nc1cccc(NC(=O)c2ccccc2Cl)c1)c1ccccc1Cl` it was 1% (inactive).

On to `O=[N+]([O-])c1ccc(N2CCN(S(=O)(=O)c3ccc(Br)s3)CC2)cc1`, for which the inhibition is 7% (inactive). In the case of `COc1ccc(C(=O)N2CCC(c3cc(N)on3)CC2)cc1F`, the inhibition was 3.7% (inactive).

As for `C=CCn1c(-c2ccc(Cl)cc2)csc1=Nc1c(C)n(C)n(-c2ccccc2)c1=O`, the inhibition is 66% (active). For `C=CCOc1ccc(/C=C2/C(=O)ON=C2C)cc1OCC`, the inhibition was 89% (active). Under `Cn1cc(C(NS(=O)(=O)c2ccc(Cl)cc2)C(Cl)(Cl)Cl)c2ccccc21` (centres undefined) stands 77% (active). In the case of `Cc1cccc(C(=O)N2CCCC(C(=O)NC3CCCC3)C2)c1` (centres undefined) it was 25.1% (inactive). Under `CCCCC(=O)N1CCc2cc(OC)c(OC)cc2C1COc1ccc(C(=O)OC)cc1` (centres undefined) stands 18.4% (inactive); under `CC(=O)Nc1nc(C)c(-c2csc(Nc3ccc(S(N)(=O)=O)cc3)n2)s1`, 52.1% (active). As for `NS(=O)(=O)c1ccc(Nc2nc(-c3ccccc3)cs2)cc1`, the inhibition was 21% (inactive). Under `CCN(Cc1ccccc1)C(=O)c1sc2ccccc2c1Cl` stands -67.9% (inactive); under `O=C(c1ccccn1)N1CCC2(C1)NCc1ccccc1NC2=NCc1ccccc1` (centres undefined), 12.6% (inactive); under `CC(C)C(=O)Oc1ccc2c(c1)OC(=Cc1ccco1)C2=O`, 42.1% (inactive). In the case of `O=C(Cc1ccccc1)NC(Nc1ccccc1Cl)C(Cl)(Cl)Cl` (centres undefined) it was 20% (inactive). Under `O=C(CSc1ccccn1)c1ccc(Br)cc1` stands -42.4% (inactive).

Turning to `O=C(NCc1ccc2c(c1)OCO2)c1cc2c(s1)CCN(C(=O)c1ccc(F)cc1)C2`, the inhibition was 1.84% (inactive). Under `COc1ccc(-c2noc(C3CCN(CC(=O)Nc4ccc(C)c(F)c4)CC3)n2)cc1` stands -6.73% (inactive); under `O=C(NC1CCCC1)C1CCNCC1`, -0.4% (inactive); under `Cc1cc(C)nc(Nc2nc(CC(=O)Nc3nc(-c4ccco4)cs3)cs2)n1`, 83.2% (active). Under `O=c1oc2ccc(Br)cc2cc1-c1ccc2c(c1)OCO2` stands -1% (inactive). Under `Cc1ccc(C(=O)N2CCc3sc(C(=O)NCc4ccco4)cc3C2)cc1` stands 13.6% (inactive); under `Cn1c(=O)c2c(-c3ccccc3)n(-c3cccc([N+](=O)[O-])c3)cc2n(C)c1=O`, 38% (inactive); under `COc1cccc(CC(=O)Nc2cccn3c(C)nnc23)c1`, -2.3% (inactive). On to `COc1ccc(OC)c(NC(=O)NS(=O)(=O)c2ccc(C)cc2)c1`, for which the inhibition is 14.2% (inactive). Under `O=C(NCc1ccccn1)C1CN(C(=O)c2ccncc2)CC12CCCCC2` (centres undefined) stands -2.9% (inactive); under `Cn1nc(COc2ccccc2)c2c1CCN(C(=O)c1ccoc1)C2`, 3.9% (inactive). In the case of `Oc1ccc2c(c1)OCC1c3cc4c(cc3OC21)OCO4` (centres undefined) it was 65.8% (active); in that of `O=C(Nc1cccn2cnnc12)c1ccccn1`, 62% (active); in that of `CCOC(=O)C(C)Oc1ccc2c(c1)OC(=Cc1ccc(OC)cc1)C2=O` (centres undefined), -21.4% (inactive). Regarding `COc1ccc(C2CC(c3ccc(Cl)cc3Cl)Nc3nc(N)nn32)cc1OC` (centres undefined), the inhibition is 70.9% (active).

As for `O=C(c1cccs1)N1CC(c2nc(-c3ncccn3)no2)C1`, the inhibition is -5.2% (inactive).

`O=c1c(-c2ccc3c(c2)OCCO3)c(C(F)(F)F)oc2cc(O)cc(O)c12`: the inhibition is 54.5% (active). With `COc1cccc(C=C2Oc3c(ccc(O)c3CN3CCN(C)CC3)C2=O)c1`, the inhibition is 18.1% (inactive). In the case of `Cc1nc(N)sc1-c1csc(Nc2ccc(O)cc2)n1` it was 41.5% (inactive).

`CCNc1cc(N2CCC(CCC(=O)NCC(C)C)CC2)ncn1`: the inhibition was 0.14% (inactive).

`COc1ccc(C2=N/C(=C\c3cccc([N+](=O)[O-])c3)C(=O)O2)c(Br)c1`: the inhibition is 3% (inactive). In the case of `O=C(CSc1nc2[nH]ncc2c(=O)n1-c1ccccc1)NCc1cccc(Cl)c1` it was 8% (inactive); in that of `O=C(NCCc1ccccc1)c1cc2n(n1)CCCN(Cc1ccc(F)cc1)C2=O`, 3.53% (inactive); in that of `C=Cc1ccc(CN2C(=O)N(c3ccc(F)cc3)c3ncccc3S2(=O)=O)cc1`, -1.5% (inactive). Under `O=C(Cn1ncn2nc(-c3ccc(Cl)cc3)cc2c1=O)Nc1ccccc1C(F)(F)F` stands -7.9% (inactive). In the case of `CCCCN(CC)C(=O)c1cc(Cl)ccc1OC` it was -8.5% (inactive).

Turning to `Cc1cccc(-n2nc3c(c2NC(=O)c2ccc(Br)o2)CSC3)c1C`, the inhibition is 24% (inactive). Under `COc1ccc(NC(=O)N2CCCC2c2nc(-c3ccccc3C)no2)cc1` (centres undefined) stands 7.96% (inactive); under `O=C(NCCSc1c[nH]c2ccccc12)c1ccc(Cl)c([N+](=O)[O-])c1`, 37% (inactive); under `COc1ccc(/C=C2\SC(=O)N(CN3CCOCC3)C2=O)cc1`, -4% (inactive).

For the compound `CC1CC(=O)Nc2c1c(NC(=O)c1ccc3c(c1)OCO3)nn2C` (centres undefined), the inhibition was -9.4% (inactive). In the case of `Cc1ccc(C(=O)N2CCN(c3nc(CN4CCCCC4)cs3)CC2)cc1F` it was 2% (inactive); in that of `CC(C)SCC(=O)Nc1nc(CC(=O)O)cs1`, 1.9% (inactive). In the case of `COc1cc(C2NC(C(=O)O)CS2)ccc1O` (centres undefined) it was -7% (inactive). As for `O=C(c1ccncc1)N1N=C(c2ccc(Cl)cc2)CC1(O)C(F)(F)F` (centres undefined), the inhibition was 58% (active). On to `N#Cc1ccc(C(=O)N2CCCC(c3ccnc(Nc4ccccc4)n3)C2)cc1` (centres undefined), for which the inhibition was -5.02% (inactive). Under `COc1ccc(OC)c(NC(=O)c2c(NCc3ccc(C)o3)sc3c2CCC3)c1` stands 7.9% (inactive); under `CC(=O)N1CCc2cc(N3CC(C(=O)Nc4ccc(C)cc4F)CC3=O)ccc21` (centres undefined), -5.06% (inactive); under `COc1cc(CNc2ccc(F)cc2)ccc1OCc1ccccc1`, 55.7% (active). With `Cc1ccccc1Oc1nc(N2CCCC2)nc2c1CN(Cc1ccncc1)CC2`, the inhibition is 17.7% (inactive). `Cc1ccc(-c2ccc(CN3C(C)C(=O)N(Cc4cn(CCC5OCCCO5)nn4)CCS3(=O)=O)cc2)cc1` (centres undefined): the inhibition is -4% (inactive). Under `O=C(CSc1ncnc2c1[nH]c1ccccc12)N1CCc2ccccc2C1` stands 0% (inactive); under `CC(NC(=O)C1CCN(c2nccn3nc(-c4cccs4)cc23)CC1)c1ccccc1` (centres undefined), 59.4% (active); under `O=C(c1ccco1)N1CCN(C(=O)C2CC(c3ccc(F)cc3)=NO2)CC1` (centres undefined), -6.79% (inactive). In the case of `O=C(Cc1c(C(=O)O)[nH]c2ccc(Cl)cc12)Nc1cccc(Cl)c1` it was 14% (inactive).

As to `CN1CC=C2C(C#N)=C(N)C(C#N)(C#N)C(c3ccc(F)cc3)C2C1` (centres undefined), the inhibition is 6% (inactive). Under `c1ccc(CN=C2Nc3ccccc3NC23CCCNC3)cc1` (centres undefined) stands 25.7% (inactive); under `Cc1ccc(N2CCC(C(=O)NCc3ccc(F)cc3)C2=O)cc1Cl` (centres undefined), -0.5% (inactive). Under `CCCCOc1ccc(NC(=O)N(Cc2ccccn2)Cc2ccco2)cc1` stands -0.5% (inactive); under `CC(=O)Nc1c(C)ccc(S(=O)(=O)N2CCCCC2)c1C`, 2.7% (inactive). `CCOc1cc(/C=C2\C(=O)NN(c3cccc(Cl)c3)C2=O)ccc1O`: the inhibition is 8% (inactive). With `CCOC(=O)N1CCCN(C(=O)OCC)CC1`, the inhibition is -5.6% (inactive).

With `COc1ccc(-c2ccc(CN3C(C(C)C)C(=O)N(Cc4cn(CC5CCCCC5)nn4)CCS3(=O)=O)cc2)cn1` (centres undefined), the inhibition is 29.4% (inactive).

For `NS(=O)(=O)c1ccc(NC(=O)Cc2csc(Nc3ccccn3)n2)cc1`, the inhibition is 33.1% (inactive). Under `OCCCc1nc2n(n1)C(c1ccco1)C=C(c1ccc(Br)cc1)N2` (centres undefined) stands 34% (inactive); under `O=C(NC(Nc1cccc([N+](=O)[O-])c1)C(Cl)(Cl)Cl)c1ccc(Br)cc1` (centres undefined), 76% (active). Under `Cc1cc(S(=O)(=O)NCC2(O)CCOCC2)c(Cl)cc1Cl` stands -11.3% (inactive). On to `Cc1ccc(C(=O)NC2CCN(c3ccccc3C(=O)N(C)C(C)C)CC2)cc1`, for which the inhibition is 6.6% (inactive).

`O=C(c1cccs1)N1C[C@H](n2cc(C3CC3)nn2)[C@@H](O)C[C@@H]1c1ccccc1`: the inhibition is 4.1% (inactive). Under `CN(Cc1ccccc1F)c1cc2c(c3c1ccn3C)C1CCC2O1` (centres undefined) stands 75.9% (active); under `COC(=O)Nc1nc(CC(=O)NCc2ccco2)cs1`, -3.8% (inactive).

For `COc1cc(OC)c2ccc(=O)oc2c1C(CCN1CCN(c2ccccc2)CC1)c1ccc2c(c1)OCO2` (centres undefined), the inhibition is 73.2% (active). As for `Cc1ccc(NC(=O)Cn2cccc2-c2nnc(C3CCC3)o2)cc1`, the inhibition is 12.1% (inactive).

Consider `Cc1ccc2c(c1)NC1(CCN(C(=O)c3ccccc3)CC1)c1cccn1-2`, for which the inhibition is 84.3% (active). Consider `CC(C)(C)C(O)CCNC(=O)c1cccc(F)c1` (centres undefined), for which the inhibition was -16.4% (inactive). Under `Cc1ccc(CNC(=O)C2(C)CCCN(S(=O)(=O)c3cc(C)c(C)cc3C)C2)cc1` (centres undefined) stands 52.3% (active); under `CC(NC(=O)CN1CCOCC1)C1CC1` (centres undefined), -8.9% (inactive); under `COc1ccc2nc3sc(C(=O)NCc4ccco4)cc3cc2c1`, 61% (active). Under `COc1cc(OC)c(OC)cc1CN1CCN(Cc2ccc3c(c2)OCO3)CC1` stands 2.4% (inactive); under `O=C(NC1CC1)C1CCN(c2nc3ccc(-c4ccccc4)nc3s2)CC1`, 0.8% (inactive).

As to `COCCNC(=O)Nc1nc(-c2ccccn2)cs1`, the inhibition is 95.6% (active). Under `Fc1ccc(C2CC(c3ccc(Br)cc3)Nc3ncnn32)cc1` (centres undefined) stands 7% (inactive).

Regarding `CCOc1ccccc1NC(=O)N1CCC2(CC1)c1cccn1-c1ccc(C)cc1N2CC`, the inhibition is 50.5% (active). Under `COc1ccc(CCNc2nc(C)nc3sc(C)cc23)cc1OC` stands 0% (inactive); under `Cc1ccc(CNC(=O)C2(C)CCCN(C(=O)CC(C)C)C2)cc1` (centres undefined), -7.13% (inactive); under `COCc1cc(C)nc2sc(C(=O)N(c3ccccc3)c3ccccc3)c(N)c12`, -19% (inactive).
